Measured values reported in PubChem BioAssay (NCATS).
Records with an inconclusive call do not appear. The source made the active and inactive calls. The call rests on the fitted dose curve; in most records, active means well fitted inhibition curve with a large enough effect; inconclusive means small, poorly fitted or top-dose-only effect; inactive means flat fitted curve, though single readings scatter.

Experiments:
Assay in all cases: Cytotoxic Profiling of Annotated Libraries Using Quantitative High-Throughput Screening (AID 1296008); further: nearly all actives have a fitted effect of over 60% in size
Conditions in all cases: Five cell lines viability, CellTiter-Glo ATP luminescence, 48-72 h; max response: hits give low values
CRL-7250 = system: CRL-7250
Summary of the method: (§1)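 Cells exposed to compounds for 48 or 72 hr at 37 degrees Celsius. Viability read as ATP-coupled luminescence with CellTiter-Glo after 10 min at room temperature.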

HEK293 = system: HEK293
Summary of the method: as §1

HaCat = system: HaCat
Summary of the method: as §1

KB-3-1 = system: KB-3-1
Summary of the method: as §1

NIH3T3 = system: NIH3T3
Summary of the method: as §1

Measured: max response
On the % scale 0 is the no-effect control and ±100 the full control effect.

CC(C)c1ccc2c(c1)[C@H](O)CC1[C@@](C)(C(=O)O)CCC[C@]21C (stereo not given in full)
inactive: CRL-7250 -0.592% | HEK293 -18.5% | HaCat -16.8% | KB-3-1 -0.988% | NIH3T3

Nc1nc2c(nc(Sc3ccc(Cl)cc3)n2[C@@H]2O[C@@H]3COP(=O)(O)O[C@H]3[C@H]2O)c(=O)[nH]1
inactive: CRL-7250 1.71% | HEK293 1.54% | HaCat -3.37% | KB-3-1 | NIH3T3

C=C(C)C1CCC2(C(=O)OC3OC(COC4OC(CO)C(O)C(O)C4O)C(OC4OC(C)C(O)C(O)C4O)C(O)C3O)CCC3(C(=O)O)C(CCC4C5(C)CCC(=O)C(C)(C)C5CCC43C)C12 (stereo not given)
inactive: CRL-7250 -1.47% | HEK293 -21.3% | HaCat | KB-3-1 1.44% | NIH3T3

O=C1OC(c2ccc(O)cc2)C(O)=C1Cc1ccccc1 (stereo not given)
inactive: CRL-7250 3.91% | HEK293 0.741% | HaCat | KB-3-1 | NIH3T3 4.9%

C=C(C)[C@@]1(O)C[C@@]2(C)C(=CC1=O)CC[C@@H](O)[C@@H]2C
inactive: CRL-7250 3.28% | HEK293 4.61% | HaCat | KB-3-1 -1.96% | NIH3T3

C=C1CC[C@]2(C(=O)O[C@@H]3O[C@H](CO)[C@@H](O)[C@H](O)[C@H]3O)CC[C@]3(C)C(=CCC4[C@@]5(C)C[C@H](O)[C@@H](O[C@@H]6O[C@H](C(=O)O)[C@@H](O)[C@H](O)[C@H]6O)[C@](C)(C=O)C5CC[C@]43C)C2C1 (stereo not given in full)
inactive: CRL-7250 4.09% | HEK293 -16.5% | HaCat -21.8% | KB-3-1 9.97% | NIH3T3
